Bioassay records: PubChem, The Scripps Research Institute Molecular Screening Center
Hits are enriched below; roughly 4.8% of the tested compounds scored in any of these assays.
hgDAF-12 ag: agonists of H. glycines DAF-12 nuclear receptor | HEK293 GAL4-hgDAF12 UAS-luciferase reporter, agonist luminescence; normalized to butyrate control | AID 687014 | actives 1.8% (n = 370,000) | activation, % at 6.8 µM;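 active means activation above a cutoff set at the mean of all screened compounds plus 3 SD, cut at about 10% in these data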;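 further: 0% = DMSO wells and 100% = sodium butyrate wells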
ssDAF12 agonist: S. stercoralis DAF-12 activation, primary screen; HEK293 ssDAF-12/GRIP1 lit1-tk-luc reporter, luminescence; % of 3 µM dafachronic acid response; activation, % at 6.8 µM; actives 1% (n = 370,000); AID 652126;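 active means activation above the mean over all tested compounds plus 3 SD, cut at about 0.9% in these data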;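 further: 0% = DMSO-only wells and 100% = 3 µM delta7-dafachronic acid wells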
DAX1 inh-1: blocks DAX1 repression of SF-1 activated StAR promoter. HEK293T StAR-luciferase reporter, SF-1/DAX-1 repression relief. inhibition, % at 6.8 µM. actives 1.1% (n = 370,000);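 active means inhibition above the mean over all tested compounds plus 3 SD, cut at about 3.6% in these data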;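 further: 0% = DAX-1 cells with DMSO and 100% = cells lacking DAX-1 with DMSO; higher inhibition means more luminescence from relief of DAX-1 repression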
hcDAF-12 act: H. contortus DAF-12 activation, primary screen; HEK293 hcDAF-12 lit1-tk-luc reporter, luminescence; 0% DMSO, 100% Δ7-dafachronic acid; activation, % at 6.8 µM; actives 1.4% (n = 370,000);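 active means activation above the mean of all tested compounds plus 3 SD, cut at about 5.5% in these data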;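 further: 100% = response to 3 µM Δ7-dafachronic acid high control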
DAX1 inh-2: inhibitors of human orphan nuclear receptor DAX1 (NR0B1); P51843; HEK293 Gal4-DAX1 luciferase reporter, luminescence; inhibition, % at 6.75 µM; actives 0.99% (n = 340,000); AID 504766;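 active means inhibition above the mean over all tested compounds plus 3 SD, cut at about 4.2% in these data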;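 further: 0% = DAX1-transfected cells with DMSO and 100% = empty-vector control cells with DMSO; inhibition shows as a rise in luminescence from relieved DAX1 repression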
Target sequence (P51843 207-470 limits assumed): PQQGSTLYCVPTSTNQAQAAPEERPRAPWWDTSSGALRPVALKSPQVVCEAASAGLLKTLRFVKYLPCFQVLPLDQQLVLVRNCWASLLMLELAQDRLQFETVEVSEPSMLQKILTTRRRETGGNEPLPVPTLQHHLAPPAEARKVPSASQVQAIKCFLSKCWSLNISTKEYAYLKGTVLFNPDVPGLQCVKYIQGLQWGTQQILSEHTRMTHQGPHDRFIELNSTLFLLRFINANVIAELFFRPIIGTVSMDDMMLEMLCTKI
SMARCA2 act: activators of SMARCA2 function; MG213 cells, MMTV-luciferase reporter, dexamethasone, overnight; activation, % at 9.1 µM; actives 1% (n = 370,000); in the data active means activation above about 7.8%;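 further: 0% = vehicle wells and 100% = reference activator wells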
LXR ag: counter-screen for hcDAF-12 agonists: agonists of human LXR-beta. shares compounds with hcDAF-12 act. HEK293 Gal4-LXR tk-luc reporter, luminescence, 24 h; normalized: DMSO 0%, positive control 100%. activation, % at 6.8 µM. 3,400 tested, under 10 active. AID 743027;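 active means mean percent activation of the reporter above a cutoff set as the average over tested compounds plus their standard deviation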
hcDAF12 conf: hcDAF-12 agonism, confirmation assay; activation, % at 6.8 µM; shares compounds with hcDAF-12 act; actives 61% (n = 3,400); HEK293 hcDAF-12 lit1-tk-luc reporter, luminescence; % of Δ7-dafachronic acid response;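 active means mean activation across triplicate tests above the threshold derived from the earlier primary screen, cut at about 5.5% in these data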;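 further: 0% = DMSO only wells and 100% = 3 µM Δ7-dafachronic acid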
hgDAF12 ag: confirmation of H. glycines DAF-12 agonists; AID 743050; HEK293 GAL4-hgDAF12 luciferase reporter, agonist mode; percent of butyrate response; shares compounds with hgDAF-12 ag; actives 80% (n = 3,300); activation, % at 6.8 µM;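 active means mean activation over triplicate wells above the hit cutoff derived from the earlier primary screen, cut at about 11% in these data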;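 further: 0% = DMSO low control and 100% = 2 mM sodium butyrate high control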
LXRb DAF12 ctr: LXR-beta agonism as DAF-12 counter-screen. activation, % at 6.8 µM. HEK293 Gal4-LXR luciferase reporter, 24 h. shares compounds with hgDAF-12 ag. 3,300 tested, under 10 active;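 active means mean activation of the triplicate above a set limit carried over from the primary screen, none filed active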
The depositor's hits bear a star; nt = no result shown.

SMILES	hgDAF-12 ag	ssDAF12 agonist	DAX1 inh-1	hcDAF-12 act	DAX1 inh-2	SMARCA2 act	LXR ag	hcDAF12 conf	hgDAF12 ag	LXRb DAF12 ctr
Cc1cccnc1NC(=S)Nc1ccc(Cl)c(Cl)c1	10	0	1	4	2	3	nt	nt	nt	nt
CC(C)CCNC(=O)CCC(=O)NNc1nc2ccccc2c2nc(-c3ccccc3)nn12	2	0	0	6.8*	-1	0	0	2	nt	nt
COc1ccc(CCC(=O)NCC(c2ccco2)N2CCc3ccccc32)cc1 (stereo not given)	0	-1	0	-2	2	-1	nt	nt	nt	nt
Cc1ccc(N=C(NOC(=O)c2ccccc2)c2nonc2N)c(C)c1	0	-1	0	1	1	1	nt	nt	nt	nt
Clc1ccccc1-c1ncc(-c2ccccc2)o1	14*	1.4*	2	9.7*	5.2*	4	1	7.8*	21*	1
O=C(NC(=S)Nc1cnc2ccccc2c1)c1ccccc1	21*	1.9*	4.2*	7.4*	5.9*	2	1	6.6*	13*	1
COc1ccc(-c2csc(-n3cccn3)n2)cc1	14*	0	2	7.0*	4	0	1	5	18*	1
CCOC(=O)N1CCN(C(=O)CC(C)S(=O)(=O)c2cc3c(cc2C)NC(=O)CO3)CC1 (stereo not given)	0	-2	-1	-2	0	-4	nt	nt	nt	nt
COc1ccc(CNC(=O)C2=CC(c3ccc(C)cc3)=NS(=O)(=O)N2C)cc1	-1	-1	0	1	1	-3	nt	nt	nt	nt
Cc1occc1C(=O)N/N=C/c1ccc(-c2ccccc2)cc1	19*	1.1*	3	7.9*	0	7	2	5	21*	1
Cc1ccc(-c2nnc(NC3CCCC3)s2)cc1	15*	0	2	9.2*	4	4	1	3	19*	1
Cc1csc(SCC(=O)NC(=O)c2ccccc2)n1	-1	-1	2	-1	1	-3	nt	nt	nt	nt
CC(=O)Nc1cc2nn(-c3ccccc3)nc2cc1C	18*	1.4*	2	7.0*	-1	7	2	5	19*	1
O=C(Cc1coc2cc(O)ccc12)N1CCN(S(=O)(=O)c2ccc(Br)cc2)CC1	-1	-2	0	-1	0	-3	nt	nt	nt	nt
COCCN(Cc1nc(-c2ccc(-c3ccccc3)cc2)oc1C)C(C)C	15*	1.1*	2	10*	-4	3	1	7.5*	18*	1
COc1ccc(NC(=O)c2ccccc2NC(=O)c2ccccc2)cc1	4	-1	-1	1	-2	2	nt	nt	nt	nt
Cc1ccc(Cc2cnc(NC(=O)c3cccs3)s2)cc1	15*	1.5*	3.8*	10*	2	1	2	7.3*	18*	1
CCc1nnc(NS(=O)(=O)c2ccc(NC(=O)c3ccc([N+](=O)[O-])s3)cc2)s1	1	-1	-1	1	1	-2	nt	nt	nt	nt
O=C(O)CCCc1nc2ccccc2s1	2	-1	0	-2	0	1	nt	nt	nt	nt
COc1ccc(C(=O)Nc2ccc3ccccc3c2)c(OC)c1	15*	3.7*	3	16*	5.8*	5	2	15*	26*	1
c1ccc(N2CCN(c3cnccn3)CC2)nc1	0	-1	1	-2	1	0	nt	nt	nt	nt
CC(=O)Nc1cccc(NC(=O)C(C)N2c3cccc4cccc(c34)S2(=O)=O)c1 (stereo not given)	-2	0	0	-3	1	-2	nt	nt	nt	nt
CC(C)Nc1nnc(SCC(=O)N2CCN(C(=O)c3ccco3)CC2)s1	2	-1	0	-1	-1	3	nt	nt	nt	nt
O=C(NC1CCCCCC1)c1cccc(N2CCCC2=O)c1	13*	0	2	7.8*	-1	4	1	10*	13*	1
Cc1ccc(Cc2c(-c3cccc(Br)c3)nc3ccc(Br)cn23)cc1	6	-1	3	1	nt	6	nt	nt	nt	nt
SMILES	hgDAF-12 ag	ssDAF12 agonist	DAX1 inh-1	hcDAF-12 act	DAX1 inh-2	SMARCA2 act	LXR ag	hcDAF12 conf	hgDAF12 ag	LXRb DAF12 ctr
O=C(CCSc1nc2ccccc2o1)N1CCOCC1	1	0	0	7.1*	1	2	0	3	nt	nt
O=C(Nc1ccccc1)C(=O)c1c[nH]c2ccccc12	15*	4.4*	2	15*	3	7	2	17*	25*	1
CCOc1ccc(-c2n[nH]c(=S)o2)cc1	2	-1	1	0	2	3	nt	nt	nt	nt
O=C(NN=C1CCN(Cc2ccccc2)CC1)c1cc(Br)ccc1O	7	-1	1	0	0	0	nt	nt	nt	nt
Cc1c(C(=O)O/N=C(\N)c2ccccn2)cccc1[N+](=O)[O-]	17*	3.0*	2	16*	2	4	1	10*	20*	1
COc1ccccc1NC(=O)c1cc2ccccc2o1	14*	1.9*	2	16*	3	8	1	15*	22*	1
CCON1C(=O)C(C)(C)N(OCC)C(=O)C1(C)C	0	-1	0	-3	1	-1	nt	nt	nt	nt
CCN(Cc1nc(-c2cccc(Cl)c2)no1)CC1CCCO1 (stereo not given)	1	-1	0	0	0	-3	nt	nt	nt	nt
COc1cc(C(=O)NCC(=O)N/N=C/c2ccc(OC(=O)c3ccco3)cc2)cc(OC)c1OC	-1	-2	0	-1	1	-3	nt	nt	nt	nt
Nc1c(C(=O)N2CCOCC2)sc2nc3c(cc12)CCCC3	14*	0	3	6.9*	-3	6	1	7.1*	3	1
CC(=O)Nc1sc2c(c1-c1nc3ccccc3s1)CCCN(C(C)C)C2	24*	7.3*	nt	42*	nt	nt	2	21*	6	1
O=[N+]([O-])c1ccccc1/C=C/c1ccc2ccccc2n1	16*	2.1*	2	18*	7.1*	4	2	12*	20*	1
CCN(CC)CCCn1c2c(c(SCC(=O)N3CCc4ccccc43)nc1=O)CCC2	1	0	1	2	0	-2	nt	nt	nt	nt
